# Screening data: PubChem, several laboratories
# An excerpt weighted towards active compounds, which were near 1.7% of everything screened.
# SARS 3CLpro inh: SARS-CoV 3CLpro protease inhibitors, primary screen, biochemical, quenched FRET; Replicase polyprotein 1ab (Severe acute respiratory syndrome coronavirus), P0C6X7; recombinant SARS-CoV 3CLpro, quenched FRET peptide cleavage; inhibition, % at 6 µM; actives 0.14% (n = 290,000); in the data active means inhibition above about 12%
# CCHFV vOTU inh: CCHFV vOTU protease inhibitors, primary screen, biochemical, Pep-AMC substrate, fluorescence; Crimean-Congo hemorrhagic fever virus L polyprotein viral ovarian tumor (vOTU) protease …; inhibition, % at 11.5 µM; actives 0.55% (n = 370,000); AID 651958, 2012; in the data active means inhibition above about 30%; further: 0% = vehicle wells with enzyme and 100% = no enzyme wells
# RecA intein inh: Mtb RecA intein splicing inhibitors, primary screen, biochemical, fluorescence, HTS. Protein RecA (Mycobacterium tuberculosis (strain ATCC 25618 / H37Rv)), P9WHJ3. cell-free RecA intein splicing. inhibition, % (no concentration beside the values). actives 0.75% (n = 290,000). AID 2221, 2009; in the data active means inhibition above about 30%;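 further: 0% = vehicle wells and 100% = reference inhibitor control wells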
# PriA SSB inh: inhibitors of Klebsiella pneumoniae PriA binding to SSB C-terminal tail, primary screen, biochemical, AlphaScreen | AlphaScreen SSBct-PriA binding, biotinylated peptide | inhibition, % at 33 µM | actives 0.6% (n = 430,000) | AID 1272365, 2023; in the data active means inhibition mostly above about 37%, no sharp cut-off; inactive means mostly below about 20%;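 further: plate controls were negative control peptide for no effect and reference peptide for full effect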
# VHR inh abs: VHR1 phosphatase inhibitors, primary screen, biochemical, absorbance, uHTS; AID 1654, 2009; inhibition, % at 13.3 µM; recombinant VHR phosphatase, pNPP absorbance; Dual specificity protein phosphatase 3 (Homo sapiens), P51452; actives 0.52% (n = 290,000); in the data active means inhibition above about 50%
# Target sequence (P51452 whole entry, looked up): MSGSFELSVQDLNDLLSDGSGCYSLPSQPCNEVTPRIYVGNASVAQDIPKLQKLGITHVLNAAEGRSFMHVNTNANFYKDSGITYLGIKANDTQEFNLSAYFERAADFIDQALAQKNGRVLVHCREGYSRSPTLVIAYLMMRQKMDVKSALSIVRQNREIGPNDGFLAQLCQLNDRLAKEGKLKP
# Numbers without * were called inactive; x = no result shown.
SMILES,SARS 3CLpro inh,CCHFV vOTU inh,RecA intein inh,PriA SSB inh,VHR inh abs
CN(C)C(=O)c1cc(C(=O)c2ccc(F)cc2F)c[nH]1,5,-10,-1,12,x
Cc1cccc(NC(=O)CSc2nc(N)cc(N)n2)c1,7,7,1,-4,-5
C=CCN(CC=C)S(=O)(=O)c1ccc(C(=O)Nc2nc3cc4c(cc3s2)OCCO4)cc1,x,x,x,-2,x
Cc1ccc(C)c(N(C(=O)Cn2nnc3ccccc32)C(C(=O)NC(C)(C)C)c2ccsc2)c1 (centres undefined),6,-14,-2,1,25
CCOC(=O)CSc1cccc2cccnc12,3,-27,-2,99*,9
CCCc1[nH]nc2c1C1(C(=O)N(C(C)C)c3ccccc31)C(C#N)=C(N)O2 (centres undefined),-2,0,4,0,18
CCCCCCOC(=O)c1ccc(OC(=O)c2cccnc2)cc1,1,x,61*,-14,18
Cc1ccc(Cl)cc1-n1ncc2c(Nc3cccc(C)c3C)ncnc21,x,x,x,-13,x
Cc1c(C(=O)Oc2coc(CSc3nnc(NC(=O)c4cccs4)s3)cc2=O)cccc1[N+](=O)[O-],x,x,x,-7,x
CCCCC1=CC2=CC(=O)C(C)(OC(=O)c3cnc4ccccc4n3)C(=O)C2=CO1 (centres undefined),x,x,34*,x,0
COc1cc(Br)c(C2C(C#N)=C(N)Oc3n[nH]c(-c4cccnc4)c32)cc1OC (centres undefined),-2,6,57*,3,2
CN(C)S(=O)(=O)c1ccc(C(=O)Nc2nc(-c3ccccn3)cs2)cc1,x,x,x,31,x
Cc1ccc(-c2c(C(=O)O)c(C(=O)O)c3n2CSC3)cc1,1,4,0,73*,x
N#Cc1nc(COc2ccc(Cl)cc2Cl)oc1N1CCOCC1,6,-2,1,56*,8
CC(=O)c1cc(CN2CCC(n3nccc3NC(=O)c3ccccc3C)CC2)cs1,1,-9,0,-8,59*
Cc1ccc(-c2nn(-c3ccccc3)cc2C2CC(c3ccc(Br)cc3)=NN2c2nc(-c3ccccc3)c3cc(Cl)ccc3n2)cc1 (centres undefined),x,x,x,-19,x
COc1ccc(-c2ccnc3[nH]n(-c4ccccc4)c(=O)c23)cc1,0,5,-5,3,94
O=Cc1ccnc(-c2ccc(OC(=O)c3ccco3)cc2)n1,-5,-14,36*,-6,17
COCCCOc1cc(NCc2ccccc2)c2ncn(C(C)C)c2c1,x,7,x,22,x
Fc1ccc(N=C2NN=C(c3cc(F)ccc3F)CS2)cc1,1,-10,x,50*,-12
O=C(c1ccccc1)c1cccc(NC(=O)c2ccco2)c1,4,-1,2,-3,15
O=[N+]([O-])c1cccc(CNc2ccc3c(c2)CCC3)c1,3,-5,4,69*,21
COc1coc(C(=O)Nc2nc(-c3ccccn3)cs2)cc1=O,x,x,x,87*,x
c1ccc(-c2nccc(-c3ccco3)n2)nc1,1,-8,0,72*,9
O=C(C1=C[C@H](c2ccc(Br)cc2)C[C@H](OCCCCO)O1)N1CCN(Cc2ccccc2)CC1,2,11,5,42*,12
SMILES,SARS 3CLpro inh,CCHFV vOTU inh,RecA intein inh,PriA SSB inh,VHR inh abs
Cn1cc(C(=O)N2CCCC2)cc(NC(=O)CCCc2ccccc2)c1=O,x,x,x,-3,x
Cc1ccc(S(=O)(=O)n2ccc(-c3ccc(OCc4c(F)cccc4Cl)cc3)n2)cc1,-2,-13,3,-8,53*
O=C(NCCN1CCCCC1)Nc1ccc(F)cc1,-1,-8,0,-4,18
c1ccc(CNc2nc(-c3ccccn3)nc3ccccc23)cc1,-2,-2,18,64*,x
Cc1ccc(C(=O)c2ccc([N+](=O)[O-])cc2)cc1,7,-1,2,16,-11
CCc1ccc(S(=O)(=O)Nc2c(NC3CCCCC3)c3ccccc3oc2=O)cc1,1,x,0,0,57*
COc1ccc(C(=O)Nc2nc(-c3ccccn3)cs2)cc1OC,x,x,x,114*,x
COc1ccc(C(=O)N2CCCC2(C)C(=O)O)cc1C(F)(F)F (centres undefined),x,9,x,x,x
Cc1cccc(NC(=S)NN=Cc2ccc([N+](=O)[O-])s2)c1,x,x,x,39*,x
COc1cccc(C(=O)N2CCC(n3nccc3NC(=O)C(OC)c3ccccc3)CC2)c1 (centres undefined),-3,0,4,-6,44
